From PubChem BioAssay (NCI) come the findings set out here.

The structures appear in SMILES notation. This is part of a sample that, as a whole, favours compounds with a hit. Of some 83,000 tested, about 20% had one in any assay.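 Method: cells in 96-well plates; compound added at one concentration; 48 h incubation; percent growth measured; values under 10 scored active.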 Values without a mark were called inactive. Activity calls are given as the source filed them.

The test system of the first test is SNB-19 CNS. Briefly: NCI-60 one-dose screen, 48 h (100 = growth as untreated, 0 = no growth, -100 = all killed). Conditions: 10 µM unless noted.
Consider `C=CCn1c(SCC(=O)Nc2ccc(C(=O)/C=C/c3ccc(Cl)cc3)cc2)nnc1-c1c[nH]c2ccccc12`, for which the growth was 76.1%.

`O=C(NNc1nc2cc(F)c(F)cc2n2c(CN3CC4CNCC4C3)ccc12)c1cnccn1` (stereo unspecified): the growth was 25.9%.

For the compound `COc1ccc2c(c1)c(CC(=O)[Se]CC#N)c(C)n2C(=O)c1ccc(Cl)cc1`, the growth was 50.3%.

Turning to `O=C(NNc1nc2cc(F)ccc2n2c(CN3CCC(O)C3)ccc12)c1cnccn1` (stereo unspecified), the growth is 22.3%.

As to `COc1ccc(COc2ccc(/C=C3\C(=O)Nc4ccccc43)cc2OC)cc1`, the growth was 97.3%.

For the compound `O=C(NNc1nc2cc(F)ccc2n2c(CO)ccc12)c1cnccn1`, the growth was 21.8%.

In the case of `N#Cc1cn(Cc2ccc(Cl)cc2Cl)c(C(=O)c2ccc(Br)cc2)c1N`, the growth is 69.5%.

As for `O=C(CN1CCN(c2cc(=O)n(-c3ccccc3)c3ccccc23)CC1)Nc1nc(-c2ccccc2)cs1`, the growth was 85.2%.

Consider `COc1ccc(CCOc2cc3c(cc2OC)CCN(C(=O)NCc2cocn2)C3c2ccc(C)cc2C)cc1` (stereo unspecified), for which the growth is 22%.

Take `COc1ccc(Oc2ccc(/C=N/NC(=O)CSc3nc4ccccc4c(=O)n3-c3ccc(Cl)cc3)cc2)cc1`: the growth is 61.5%.

Turning to `N#Cc1cccc(CN2CCC3=C(C2)C(=O)N(Cc2ccc(Cl)cc2)C2=NCCCN23)c1`, the growth is 21.8%.

As to `O=C(NNc1nc2cc(F)ccc2n2c(CN3CC4CNCC4C3)ccc12)c1cnccn1` (stereo unspecified), the growth is 33.5%.

With `CCOc1ccccc1NC1=C(Cl)C(=O)c2nc(C)ccc2C1=O`, the growth is 46.5%.

Consider `CCCCCc1ccc(S(=O)(=O)Nc2cccc(-c3csc(NC(=O)CCCCCN4CCN(CCO)CC4)n3)c2)cc1`, for which the growth is 85.9%.

For `CCOc1ccc(NC2=C(Cl)C(=O)c3nc(C)ccc3C2=O)cc1`, the growth is 44.7%.

Consider `COc1cc(/C=C2\C(=O)Nc3ccccc32)ccc1OCc1ccc(Cl)cc1`, for which the growth is 97.1%.

With `COc1cc(-c2nc(SCCC(C)C)nc(NNC(=O)c3ccncc3)c2C#N)cc(OC)c1OC`, the growth is 66%.

With `O=C(NNc1nc2cc(F)cc(F)c2n2cccc12)c1cnccn1`, the growth is 25%.

Regarding `O=C(CCn1cc[n+](CC(=O)c2ccc(-c3ccccc3)cc2)c1)Nc1cccc2cccnc12`, the growth is 61.4%.

For the compound `COc1c(N2CC3CCCNC3C2)c(F)cc2c(=O)c(C(=O)N/N=C/c3ccc4c(c3)OCO4)cn(C3CC3)c12` (stereo unspecified), the growth was 80.5%.

In the case of `COc1ccc(/C=C(/C)c2ccc3ccc(OC)cc3[o+]2)c(O)c1`, the growth was 82.4%.

Regarding `CN(C)CCNC(=O)c1ccc(-c2nc3ccc4[nH]ncc4c3c3c2CCC3)cc1`, the growth was 9.44% (active).

Regarding `COc1ccccc1NC1=C(Cl)C(=O)c2nc(C)ccc2C1=O`, the growth was 38.9%.

As to `CCNC(=O)N1CCc2cc(OC)c(OCCc3ccc(OC)cc3)cc2C1c1ccc(Cl)cc1C` (stereo unspecified), the growth was 26%.

Consider `Cc1cc2nc(C(Cl)Cl)nc(-c3cccs3)n2n1`, for which the growth was 21%.

`CN(C)CCNC(=O)c1ccc(-c2nc3ccc4[nH]ncc4c3c3c2COCC3)cc1`: the growth is 6.94% (active).

On to `CN1CCN(Cc2ccc(NC(=O)c3cncc(C#Cc4cnc5ccc(OCC(C)(C)O)nn45)c3)cc2C(F)(F)F)CC1`, for which the growth was -8.47% (active).

Consider `Nc1ncc(-c2ccc3ncnc(Nc4cccc(Cl)c4F)c3c2)cn1`, for which the growth was 59.4%.

Turning to `COc1ccc(/C=C/C(=O)c2cccc(NC(=O)CSc3nc4ccccc4c(=O)n3-c3ccccc3)c2)cc1OC`, the growth was 93.4%.

On to `O=C(NNc1nc2cc(F)ccc2n2c(CN3CCCC3)ccc12)c1cnccn1`, for which the growth is 25.2%.

Take `CC/C(=C/c1c(O)cccc1OC)c1ccc2c(OC)cccc2[o+]1`: the growth is 99.4%.

As for `CS(=O)(=O)Nc1cc(-c2ccc3ncc(C#N)c(NCc4ccccc4F)c3c2)cnc1Cl`, the growth was 12.8%.

Consider `COc1ccccc1-n1cc(C#N)c(N)c1C(=O)c1ccc(Cl)cc1`, for which the growth is 69.4%.

In the case of `N=c1c2cc(-c3ccccc3)oc2ncn1/N=C/c1ccc(Cl)cc1`, the growth was 86.5%.

In the case of `C=CCn1c(SCC(=O)Nc2ccc(C(=O)/C=C/c3cc(OC)c(OC)c(OC)c3)cc2)nnc1-c1c[nH]c2ccccc12`, the growth is 21.7%.

As to `COC(=O)C[Se]C(=O)Cc1c(C)n(C(=O)c2ccc(Cl)cc2)c2ccc(OC)cc12`, the growth was 31.7%.

On to `COc1ccc(NC2=C(Cl)C(=O)c3nc(C)ccc3C2=O)cc1OC`, for which the growth was 94.6%.

Turning to `NC(N)=Nc1ccc(Oc2cccc(NC(N)=Nc3ccc(I)cc3F)c2)cc1`, the growth was 20.7%.

Another test relates to U251 CNS. The test is described as above. Conditions: 10 µM unless noted.
For `C=CCn1c(SCC(=O)Nc2ccc(C(=O)/C=C/c3ccc(Cl)cc3)cc2)nnc1-c1c[nH]c2ccccc12`, the growth was 76.3%.

On to `O=C(NNc1nc2cc(F)c(F)cc2n2c(CN3CC4CNCC4C3)ccc12)c1cnccn1` (stereo unspecified), for which the growth was 22.4%.

Consider `COc1ccc2c(c1)c(CC(=O)[Se]CC#N)c(C)n2C(=O)c1ccc(Cl)cc1`, for which the growth was 19.7%.

Regarding `O=C(NNc1nc2cc(F)ccc2n2c(CN3CCC(O)C3)ccc12)c1cnccn1` (stereo unspecified), the growth is 19.9%.

Take `COc1ccc(COc2ccc(/C=C3\C(=O)Nc4ccccc43)cc2OC)cc1`: the growth was 109%.

Consider `O=C(NNc1nc2cc(F)ccc2n2c(CO)ccc12)c1cnccn1`, for which the growth was 16.5%.

On to `N#Cc1cn(Cc2ccc(Cl)cc2Cl)c(C(=O)c2ccc(Br)cc2)c1N`, for which the growth was 86.1%.

For `O=C(CN1CCN(c2cc(=O)n(-c3ccccc3)c3ccccc23)CC1)Nc1nc(-c2ccccc2)cs1`, the growth is 59.2%.

Turning to `COc1ccc(CCOc2cc3c(cc2OC)CCN(C(=O)NCc2cocn2)C3c2ccc(C)cc2C)cc1` (stereo unspecified), the growth was 5.74% (active).

On to `COc1ccc(Oc2ccc(/C=N/NC(=O)CSc3nc4ccccc4c(=O)n3-c3ccc(Cl)cc3)cc2)cc1`, for which the growth is 36.5%.

In the case of `N#Cc1cccc(CN2CCC3=C(C2)C(=O)N(Cc2ccc(Cl)cc2)C2=NCCCN23)c1`, the growth was 23.7%.

As for `O=C(NNc1nc2cc(F)ccc2n2c(CN3CC4CNCC4C3)ccc12)c1cnccn1` (stereo unspecified), the growth was 27.2%.

As for `CCOc1ccccc1NC1=C(Cl)C(=O)c2nc(C)ccc2C1=O`, the growth was 37.9%.

Consider `CCCCCc1ccc(S(=O)(=O)Nc2cccc(-c3csc(NC(=O)CCCCCN4CCN(CCO)CC4)n3)c2)cc1`, for which the growth was 65.8%.

For `CCOc1ccc(NC2=C(Cl)C(=O)c3nc(C)ccc3C2=O)cc1`, the growth is 15.6%.

For `COc1cc(/C=C2\C(=O)Nc3ccccc32)ccc1OCc1ccc(Cl)cc1`, the growth is 107%.

As to `COc1cc(-c2nc(SCCC(C)C)nc(NNC(=O)c3ccncc3)c2C#N)cc(OC)c1OC`, the growth is 79.7%.

With `O=C(NNc1nc2cc(F)cc(F)c2n2cccc12)c1cnccn1`, the growth was 16.2%.

Regarding `O=C(CCn1cc[n+](CC(=O)c2ccc(-c3ccccc3)cc2)c1)Nc1cccc2cccnc12`, the growth was 61.2%.

Consider `COc1c(N2CC3CCCNC3C2)c(F)cc2c(=O)c(C(=O)N/N=C/c3ccc4c(c3)OCO4)cn(C3CC3)c12` (stereo unspecified), for which the growth is 12.4%.

In the case of `COc1ccc(/C=C(/C)c2ccc3ccc(OC)cc3[o+]2)c(O)c1`, the growth was 84.6%.

Turning to `CN(C)CCNC(=O)c1ccc(-c2nc3ccc4[nH]ncc4c3c3c2CCC3)cc1`, the growth is 25.3%.

As to `COc1ccccc1NC1=C(Cl)C(=O)c2nc(C)ccc2C1=O`, the growth is 62.8%.

Consider `CCNC(=O)N1CCc2cc(OC)c(OCCc3ccc(OC)cc3)cc2C1c1ccc(Cl)cc1C` (stereo unspecified), for which the growth is 13.1%.

Regarding `Cc1cc2nc(C(Cl)Cl)nc(-c3cccs3)n2n1`, the growth is -11.1% (active).

Regarding `CN(C)CCNC(=O)c1ccc(-c2nc3ccc4[nH]ncc4c3c3c2COCC3)cc1`, the growth is 5.37% (active).

With `CN1CCN(Cc2ccc(NC(=O)c3cncc(C#Cc4cnc5ccc(OCC(C)(C)O)nn45)c3)cc2C(F)(F)F)CC1`, the growth was -59.3% (active).

Consider `Nc1ncc(-c2ccc3ncnc(Nc4cccc(Cl)c4F)c3c2)cn1`, for which the growth is 67.9%.

In the case of `COc1ccc(/C=C/C(=O)c2cccc(NC(=O)CSc3nc4ccccc4c(=O)n3-c3ccccc3)c2)cc1OC`, the growth is 101%.

Turning to `O=C(NNc1nc2cc(F)ccc2n2c(CN3CCCC3)ccc12)c1cnccn1`, the growth was 19.8%.

For the compound `CC/C(=C/c1c(O)cccc1OC)c1ccc2c(OC)cccc2[o+]1`, the growth is 99.5%.

As for `CS(=O)(=O)Nc1cc(-c2ccc3ncc(C#N)c(NCc4ccccc4F)c3c2)cnc1Cl`, the growth is 11.5%.

With `COc1ccccc1-n1cc(C#N)c(N)c1C(=O)c1ccc(Cl)cc1`, the growth was 91.9%.

In the case of `N=c1c2cc(-c3ccccc3)oc2ncn1/N=C/c1ccc(Cl)cc1`, the growth is 66.4%.

Regarding `C=CCn1c(SCC(=O)Nc2ccc(C(=O)/C=C/c3cc(OC)c(OC)c(OC)c3)cc2)nnc1-c1c[nH]c2ccccc12`, the growth is 8.96% (active).

With `COC(=O)C[Se]C(=O)Cc1c(C)n(C(=O)c2ccc(Cl)cc2)c2ccc(OC)cc12`, the growth was 46.2%.

For `COc1ccc(NC2=C(Cl)C(=O)c3nc(C)ccc3C2=O)cc1OC`, the growth was 106%.

For `NC(N)=Nc1ccc(Oc2cccc(NC(N)=Nc3ccc(I)cc3F)c2)cc1`, the growth was 47.4%.
